Measured values from PubChem BioAssay (NCI).
About 83,000 compounds went through this panel and 20% of them were active in at least one assay; those are over-represented in the sample as a whole.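 The test compound was applied at a single concentration to cells in 96-well plates for 48 hours, and percent growth was recorded.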 Unmarked numbers belong to inactive results. Active and inactive are the calls of the source.

tested on: BT-549 breast; assay: NCI-60 one-dose screen, 48 h (100 = growth as untreated, 0 = no growth, -100 = all killed); settings: 10 µM unless noted
Method: Growth inhibition of the BT-549 human tumor cell line is measured as a screen for anti-cancer activity. Cells are grown in 96 well plates and exposed to the test compound for 48 hours. Compounds are tested at a single concentration, which is 10^-5 M for most compounds. The reported endpoint is percent growth (GI% or GIPRCNT), where numbers from 0 - 100% represent growth inhibition, and numbers from -100% - 0 represent cell death. For example, a value of 40 represents 60% growth inhibition. A value of 0 means no net growth occurred over the course of the experiment. A value of -40 indicates 40% of cells at the beginning of the experiment died by the end of the experiment. A value of -100 means all cells are dead at the end of the experiment.
NCI-60 Human Tumor Cell Lines Screen was performed using the standard one-dose NCI protocol, which is described in more detail at https://dtp.cancer.gov/discovery_development/nci-60/default.htm.
Compounds with GIPRCNT values below 10 were considered active. Activity score was based on GIPRCNT using the following formula: […]
Score is 0 for GIPRCNT values of 100 or above, 50 for GIPRCNT values of 0, and 100 for GIPRCNT values of -100.

SMILES	growth
Nc1cc(C(=O)N/N=C\c2ccc(OC(F)F)c(OC3CCCC3)c2)nn1CC(O)c1ccccc1 (stereo not given)	118%
CN1CCN(c2ccc(Nc3nc(NCCCNS(=O)(=O)c4cccc(F)c4)c4sccc4n3)cc2)CC1	42.7%
C#CCOc1cccc(/C(N)=N/C(N)=N/c2nc3ccccc3s2)c1	91.7%
N#Cc1c(-c2cccs2)cc(-c2cnccn2)nc1SCC(=O)N/N=C/c1ccc(Cl)cc1	107%
CSc1ccc(/C(=N/N=C(N)N)c2ccc(F)cc2)cc1	16.2%
COc1ccc(/C(=N\N=C(N)N)c2ccc(Cl)cc2)cc1OC	81.2%
O=C(CSc1nc2ccccc2c(=O)n1-c1ccc(Cl)cc1)N/N=C/c1ccc(Oc2ccc(Cl)cc2)cc1	-17.7% (active)
C#C[C@]1(O)CC[C@H]2[C@@H]3CC=C4c5sc(N6CCN(C)CC6)nc5CC[C@]4(C)[C@H]3CC[C@@]21C	16.9%
COc1ccc2[nH]cc(-c3nn4cc(-c5ccncc5)nc4s3)c2c1	74.8%
Fc1ccc(-c2cn3c(-c4c[nH]c5ccc(Br)cc45)csc3n2)cc1	95.4%
O=C1/C(=C/C=C/c2ccco2)SC(=S)N1Cc1ccccc1	110%
CC(Nc1c(C#N)cnc2ccc(-c3cncc(O)c3)cc12)c1ccccc1 (stereo not given)	-18.3% (active)
CCN(CC)c1ccc(/C=N/NC(=O)c2ccc(S(N)(=O)=O)cc2)c(O)c1	26.5%
CC1=C(C)C(=O)C(Nc2ccc(C)c(C)c2)=C(Br)C1=O	100%
CC(Nc1c(C#N)cnc2ccc(-c3cncc(-c4n[nH]c(=O)o4)c3)cc12)c1ccccc1 (stereo not given)	-20.1% (active)
CC1=Cc2ccccc2OC12C=Cc1ccccc1O2 (stereo not given)	106%
CCCCSC1=C(Cl)CN(c2ccccc2)C1=O	110%
CCCC/C(=C\c1ccc(O)c(O)c1)C(=O)NC(Cc1ccccc1)C(=O)C(=O)NCCc1ccc(OC)cc1 (stereo not given)	84.1%
CC1=C(C)C(=O)C(Nc2ccc(C)cc2)=C(Br)C1=O	104%
Cn1ncc2ncc(-c3ccc4ncc(C#N)c(N5CCc6cc(F)c(Cl)cc65)c4c3)cc21	37.4%

SMILES	growth
O=C1[C@@H]2Cc3c([nH]c4ccccc34)[C@H](c3ccc(Cl)cc3)N2C(=O)CN1C1CCN(Cc2ccccc2)CC1	72.1%
CCNCCOc1ccc(/C(=C(/CC)c2ccc(Cl)cc2)c2ccc(OCCCN(C)C)cc2)cc1	-91.7% (active)
O=C(/C=C/c1csc(Br)n1)NO	80.7%
CCN(CC)CCOc1ccc(C(=C(c2ccccc2)C2CCCC2)c2ccc(OCCN(CC)CC)cc2)cc1	-18.6% (active)
Cc1ccc2c(n1)C(=O)C(Cl)=C(Nc1cccc(C)c1C)C2=O	44%
Cn1cc(-c2nn3cc(-c4ccncc4)nc3s2)c2cc(F)ccc21	64.6%
COc1ccc(-c2nc(C#N)c(N3CCC(S(=O)(=O)N4CCOCC4)CC3)o2)cc1	108%
COc1ccc2[nH]cc(/C=N/Nc3ccnc4cc(Cl)ccc34)c2c1	-91.8% (active)
NC1[C@H]2CN(c3cnc(C(=O)Nc4cc(F)cc5cccnc45)cn3)C[C@@H]12 (stereo not given in full)	91.8%
CCc1cc2c(cc1Cl)nc1c(=O)[nH]c(=O)nc-1n2CCOCC(C)(C)C	95%
Cn1cc(-c2cc3ncnc(Nc4ccc(NC(=O)Nc5cc(C(C)(C)C)on5)cc4)c3s2)cn1	16.4%
Oc1ccc(-c2nc3ccc(/C(=N\N=C\c4ccc(Cl)cc4)c4ccccc4)cc3[nH]2)cc1	94.3%
CN1CCN(CC#CCn2c3c(c4ccccc42)C[C@]2(C)[C@H]4CC=C5[C@@H]6CC(C)(C)CC[C@]6(C(=O)N6CCOCC6)CC[C@@]5(C)[C@]4(C)CC[C@H]2C3(C)C)CC1	96.2%
COc1ccc(/C=N/N=C(/c2ccccc2)c2ccc3nc(-c4ccc(Cl)cc4)[nH]c3c2)cc1	85.7%
N#Cc1c(-c2cccs2)c(C#N)c(=O)n(Cc2nc3ccccc3[nH]2)c1N	102%
CC(C)(C)c1cc(NC(=O)Nc2ccc(-c3cn4c5c(sc4n3)CCc3c[nH]cc3-5)cc2)no1	18.7%
COc1ccc(/C=N\NC(=O)c2cnn(CC(O)c3ccccc3)c2N)cc1OCc1ccc(Cl)cc1 (stereo not given)	109%
CCN1CCN(c2ccc(NC(=O)Nc3ccc4c(ccn4-c4ccnc(C(=O)NC)c4)c3)cc2C(F)(F)F)CC1	73.6%
C(=N\Nc1nc(N/N=C/c2ccc3c(c2)OCO3)nc(N2CCCCC2)n1)/c1ccc2c(c1)OCO2	122%
N#CC1=C2NCCCNc3oc(nc3C#N)Cc3ccccc3CC(=N1)O2	135%
